Measurements reported in ChEMBL document CHEMBL3988442, “University of Dundee, Small-Polar-MMV Screening Library” (2021).
Out of some 48,000 compounds screened, about 13,000 (27%) showed an effect of 50% or more. The list shows a part of the results.

Test system: Wolbachia pipientis
Experiment: Anti-Wolbachia Cell-Based Screen
Assay type: functional
Design: scale not given: in the data most compounds retested in dose-response had high values
Conditions: 5 µM

Structure (SMILES) | Percent Effect
N#Cc1ccc(CNC(=O)NC2CCCN(c3ncccn3)C2)cc1 (stereo not drawn) | 10.08%
Cc1cnc(CCNC(=O)NCCc2ccc(O)cc2)s1 | 116.1%
O=C1NCCCCC1Sc1ccc(F)cc1F (stereo not drawn) | 103.3%
CCOC(=O)Cn1cnc2nc3n(c2c1=O)CCC3 | -20.3%
O=C(O)c1ccc(F)c(S(=O)(=O)Nc2c(F)cccc2-n2cccn2)c1 | -5.743%
CN(Cc1ccsc1)C(=O)Cn1c(CS(C)(=O)=O)nc2ccccc21 | 150.1%
CC(C)c1cc2c(O)nc(CSCC(=O)O)nc2s1 | 30.38%
COCCNC(=O)c1cc2c(s1)CCN2C(=O)c1ccccc1 | 3.263%
CN(CCOc1cccc(CNC(=O)C2CC2)c1)C1CCOCC1 | -18.9%
O=C(NCC1CC1)[C@@H]1C[C@@H]2CCN(Cc3ccccc3)C[C@H]2O1 | 100.1%
CCN(CC)Cc1nc2c(o1)CN(C(=O)c1ccc3ncccc3c1)C2 | -8.46%
CN(Cc1ccc(F)cc1)C(=O)NCC1(N2CCOCC2)CCSC1 (stereo not drawn) | -20.26%
O=C(CC1CCc2ccccc21)NCCSc1cnn[nH]1 (stereo not drawn) | -1.678%
NC(=O)N1CC[C@H](O)[C@@H]1Cc1ccccc1 | 106.8%
CNc1ncc(CN(C)c2nc(C)c3ccc(S(C)(=O)=O)cc3n2)cn1 | 9.72%
CC(NC(=O)Nc1cccnc1N1CCCC1)c1ccccn1 (stereo not drawn) | 9.094%
CCCS(=O)(=O)N1CCCC1c1cccc(N(C)C)c1 (stereo not drawn) | 5.298%
Cc1nn(C)cc1C(=O)N1CCC(CSc2ccccc2)C1 (stereo not drawn) | -5%
CN1CCCN(C(=O)c2nc3sccn3c2-c2ncc[nH]2)CC1 | 108%
CCOC(=O)NC(CNC(=O)c1cccc(C)n1)CC(C)C (stereo not drawn) | -0.9976%

Structure (SMILES) | Percent Effect
CCN1CC2(CC1=O)CN(C(=O)NC(C)C)CCN(C(=O)NC(C)C)C2 | 115.2%
Cc1nccc(CNS(=O)(=O)N2CCCC2c2ccc(C)o2)n1 (stereo not drawn) | -6.689%
Cc1[nH]ccc1C(=O)N1CCOCC12CCCC2 | 102.2%
CCN(Cc1ccc2c(c1)OCO2)Cc1nc(C)no1 | 5.817%
CC(C)OC[C@H]1CCC[C@]12CN(S(=O)(=O)C1CC1)CCO2 | -22.82%
COc1ccc(-n2ccc(C(=O)NCCN3CCCC(C)C3)n2)cc1 (stereo not drawn) | 109.8%
COC[C@]12COC[C@H]1CN(C(=O)C1CCSCC1)C2 | -5.007%
c1cnnc(-c2noc(CCN3CCCO3)n2)c1 | 93.6%
NC(=O)c1ccc(OCC(=O)N2CCCC(n3cccn3)C2)cc1 (stereo not drawn) | -3.222%
O=C(C1CCC1)N1CCC2(CCCN2CC2CC2)CC1.O=C(O)C(F)(F)F | 90.77%
c1ccc(Cn2ccnc2CN2CCCC2c2noc(C3CC3)n2)cc1 (stereo not drawn) | 9.89%
COCC(=O)NCCc1ccc(Cl)s1 | -5.141%
Cc1nonc1CN1CC[C@@](O)(C2CCC2)[C@H](C)C1 | 2.704%
Cc1ccc(NC2CCN(C(=O)c3cnn(C(C)(C)C)c3)CC2)nn1 | 89.59%
CC(C)C(C)NC(=O)Nc1cccn(C)c1=O (stereo not drawn) | 14.72%
CCCS(=O)(=O)N1Cc2nccn2CC(CN(C)C)C1.O=C(O)C(F)(F)F (stereo not drawn) | -8.912%
CC(C)N1CCc2onc(Cn3cccn3)c2C1 | -7.292%
Cc1cc(N2CCC(n3cc(CN4CCSCC4)nn3)CC2)ccn1 | -12.68%
O=C(c1ccccc1F)N1CC(c2nc(-c3ccc[nH]c3=O)no2)C1 | 1.982%
CN1CCN(Cc2cccc(NCc3ncc[nH]3)c2)CC1 | -6.689%

Structure (SMILES) | Percent Effect
Cc1c(I)cccc1C(=O)NCc1ncc[nH]1 | -7.865%
CC(C)c1noc(C(C)N2CCN(CCc3ccncc3)CC2)n1 (stereo not drawn) | -3.07%
Cc1ccccc1OC1CN(Cc2c(C)nc3ccccn23)C1 | -115.8%
CN(Cc1nnc2ccccn12)C(=O)NC1CCCCC1 | -15.02%
C=Cn1cc(CN2CCN(CC3(c4ccccc4)CC3)CC2)c(C)n1 | 101.3%
Cc1ccccc1C(C(=O)N(C)CCc1cn[nH]c1)N(C)C (stereo not drawn) | 13.24%
N[C@@H](Cc1c[nH]cn1)C(=O)N1CCC(Oc2ccc(F)cc2)CC1 | 142.9%
CCCSCC(=O)N1CCCC2(CCC(=O)N(CCc3c[nH]cn3)C2)C1 (stereo not drawn) | 0.3412%
O=C([C@@H]1CCO[C@@H]2CCN(CC3CC3)C[C@H]21)N1CCCC1 | -26.98%
O=C(O)C(F)(F)F.O=C(O)C(F)(F)F.c1cnc(N2CCOCC3(CCCN(CC4CC4)C3)C2)cn1 (stereo not drawn) | -18.67%
COc1ccc(Cc2ncc3c(n2)CN(C(=O)C2COCCO2)C3)cc1 (stereo not drawn) | -5.777%
Cc1nn(C)c2ncnc(N3CCCC(OCc4ccccn4)C3)c12 (stereo not drawn) | -6.916%
O=C(O)[C@H]1OCC(=O)N(Cc2cccc(F)c2)[C@@H]1c1ccc(Cl)cc1 | 104.6%
Cc1cc(C(C)NC(=O)c2cnc3onc(C)c3c2)c(C)o1 (stereo not drawn) | 7.597%
COC[C@@]12CCC[C@@H]1CN(C(=O)COC1CCCC1)C2 | 116%
O=C(O)C(F)(F)F.O=C([C@@H]1C[C@@H]2CCN(c3cccc(F)c3)C[C@H]2O1)N1CCCC1 | 103.2%
Cc1cc(C)n(CC2CCCN2CC(=O)N(C)Cc2cnn(C)c2)n1 (stereo not drawn) | 3.257%
CCN(CC1CCOC1)C(=O)c1ccc(N2CCOCC2)c(F)c1 (stereo not drawn) | 110.6%
